In the supplement of paper PMC6555819 one finds PBM binding z-score data, which are given here for twelve sequences.

What all share (assay): PBM binding z-score (relative to random genomic background probes); higher = stronger binding; sequences stand for … in GC…GCGATTGACAGCGTAGAATGAAGG
In experiment [1] the test system is FXR:RXRa (NR concentration 270 nM, RXRa partner concentration 90 nM). Summed up: (§1)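 Each nuclear receptor dimer, without ligand, was incubated for 1 h on custom Agilent 4×180K protein-binding microarrays. Binding was detected with antibodies against each partner (one per run), and scanned fluorescence was regression-normalized. The binding z-scores are referenced to random human genomic background probes.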

Experiment [2] relates to LXRa:RXRa (NR concentration 270 nM, RXRa partner concentration 90 nM). Summed up:
as §1

The test system of experiment [3] is LXRa homodimer (NR concentration 270 nM). An outline of the steps: as §1
Experiment [4] deals with LXRb:RXRa (NR concentration 270 nM, RXRa partner concentration 90 nM). Summed up:
as §1

The test system of experiment [5] is LXRb homodimer (NR concentration 270 nM). An outline of the steps:
as §1

The subject of experiment [6] is PPARa:RXRa (NR concentration 270 nM, RXRa partner concentration 90 nM). Summed up: as §1
Experiment [7] has as its system PPARg:RXRa (NR concentration 180 nM, RXRa partner concentration 90 nM). Summed up: as §1
The test system of experiment [8] is PPARg:RXRa 270nM:90nM, anti-RXR (NR concentration 270 nM, RXRa partner concentration 90 nM). An outline of the steps:
as §1

Experiment [9] concerns PPARg:RXRa 30nM:10nM, anti-RXR (NR concentration 30 nM, RXRa partner concentration 10 nM). Summed up: as §1
Experiment [10] concerns PPARg:RXRa 90nM:30nM, anti-RXR (NR concentration 90 nM, RXRa partner concentration 30 nM). Summed up:
as §1

Consider ATCGAAAGGTCGACGAGGTCAGTATACACCGTTT, for which the PBM binding z-score worked out at 5.54 in experiment [1]; 5.03 in experiment [2]; 1.52 in experiment [3]; 4.61 in [4]; 0.78 in experiment [5]; 5.04 in experiment [6]. Moreover, the PBM binding z-score in experiment [7] turned out to be 3.64; in experiment [8], 4.13; in experiment [9], 1.28; in [10], 2.65.
For the sequence ATCGAAAGGTCGAAGGGGAGTATACCCACCCGAA, the PBM binding z-score in [1] is 4.05; in [2] it was 3.15; in experiment [3] it was 0.303; in experiment [4] it was 2.7; in [5] it was 0.76; in experiment [6] it was 4.19. For the same sequence, the PBM binding z-score came out at 3.19 in [7], 2.91 in [8], 1.16 in experiment [9] and 1.99 in [10].
ACTAGCAGGCCAAGGGTCACTCCAGATTAGTCCG: the PBM binding z-score is 2.22 in [1]; 2.79 in [2]; 0.477 in [3]; 2.39 in [4]; -0.313 in experiment [5]; 4 in experiment [6]. Moreover, the PBM binding z-score in experiment [7] was determined as 7.89; in experiment [8] it was 7.08; in experiment [9], 5.52; in experiment [10], 7.48.
As to CCTTCCGGGTCACTCCAGGTTATAGCATCGGAGT, the PBM binding z-score in [1] is 4.29; in experiment [2] it was 7.37; in experiment [3], 1.67; in [4] it was 5.1; in experiment [5] it was 0.22; in [6], 4.38. Moreover, the PBM binding z-score in [7] was found to be 4.22; in experiment [8] it was 4.36; in experiment [9], 1.22; in experiment [10] it was 3.15.
As for AGACCGAGGGCACGCTGAGTTGATAGCAGAGTAG, the PBM binding z-score in experiment [1] was 0.748; in [2], 0.67; in experiment [3], -0.437; in experiment [4], 0.0788; in [5], -0.999; in experiment [6], 1.56. For the same sequence, the PBM binding z-score in experiment [7] is 0.962; in experiment [8], 0.775; in experiment [9], -0.337; in experiment [10], 0.0427.
As for GCTAGTTGGTCGGTAAAAGGTCACACACCGGTCG, the PBM binding z-score in experiment [1] was 3.17; in experiment [2], 4.03; in experiment [3], 3.77; in experiment [4] it was 3.81; in experiment [5], 0.63; in [6], 4.74. For the same sequence, the PBM binding z-score in experiment [7] came to 5.58; in experiment [8] it was 6.73; in experiment [9], 4.85; in experiment [10] it was 6.87.
Take ACAATGAGGTTATACGTAGATCAGGGAAGAAAGT: the PBM binding z-score in experiment [1] was 2.38; in [2], 2.12; in experiment [3], -0.0615; in [4] it was 1.59; in experiment [5], 0.813; in experiment [6], 2.93. The PBM binding z-score in experiment [7] is 1.84; in [8], 1.69; in experiment [9], 0.688; in [10], 0.925.
On to CTACCAAGGTGAACAAGGTCATTGATTACTATTC, for which the PBM binding z-score in [1] is 3.73; in experiment [2], 3.77; in experiment [3] it was 2.33; in experiment [4], 3.63; in [5], -0.00581; in experiment [6] it was 3.92. For the same sequence, the PBM binding z-score in experiment [7] worked out at 2.24; in experiment [8], 2.85; in experiment [9], 0.479; in experiment [10], 1.65.
Turning to TATACAGGGTCAAAGGACAGAGTACGAATGTCGA, the PBM binding z-score was 7.39 in experiment [1]; 6.09 in experiment [2]; 2.79 in experiment [3]; 4.85 in [4]; 2.96 in experiment [5]; 6.24 in [6]. Besides, the PBM binding z-score came out at 7.83 in experiment [7], 6.55 in [8], 4.83 in experiment [9] and 5.84 in [10].
For TGTCACAGTTCAAAGGTAACGTAAGTATCCACAC, the PBM binding z-score in experiment [1] is 4.13; in experiment [2], 3.82; in experiment [3], 0.785; in [4] it was 2.87; in [5], 0.361; in experiment [6], 4.26. In addition, the PBM binding z-score was 4.43 in experiment [7], 4.67 in experiment [8], 1.68 in [9] and 3.69 in experiment [10].
Turning to TTACCAATGTGAAAGGTCGTTGATGCACGCCTTG, the PBM binding z-score in experiment [1] was determined as 1.7; in experiment [2] it was 2.12; in [3], 0.874; in [4], 1.91; in [5], 0.227; in experiment [6] it was 3.26. Further, the PBM binding z-score in [7] was determined as 4.36; in [8], 5.96; in [9], 3.68; in experiment [10], 6.14.
On to CCGACTGGGGCAGAAAGGCTACCATACCATCCGG, for which the PBM binding z-score is -0.561 in experiment [1]; -0.818 in [2]; -0.431 in experiment [3]; -0.869 in [4]; -1.41 in experiment [5]; -0.338 in [6]. For the same sequence, the PBM binding z-score was 0.703 in experiment [7], -0.0777 in experiment [8], -0.705 in experiment [9] and -0.612 in [10].
